PubChem BioAssay (NCI)
About 83,000 compounds went through this panel and 20% of them were active in at least one assay; those are over-represented in the sample as a whole.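 48-hour exposure, single concentration, 96-well plates; percent growth endpoint where 0 means no net growth. Active: below 10.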 A number with no mark means an inactive call. Calls of active or inactive are those of the source.

Experiments:
Assay in all cases: NCI-60 one-dose screen, 48 h (100 = growth as untreated, 0 = no growth, -100 = all killed)
Settings in all cases: 10 µM
RPMI-8226 leukemia = system: RPMI-8226 leukemia
OVCAR-8 ovarian = system: OVCAR-8 ovarian
OVCAR-5 ovarian = system: OVCAR-5 ovarian
OVCAR-4 ovarian = system: OVCAR-4 ovarian
SK-OV-3 ovarian = system: SK-OV-3 ovarian
IGROV1 ovarian = system: IGROV1 ovarian
OVCAR-3 ovarian = system: OVCAR-3 ovarian
HS 578T breast = system: HS 578T breast
NCI/ADR-RES ovarian = system: NCI/ADR-RES ovarian
T-47D breast = system: T-47D breast

SMILES: CS(=O)(=O)Nc1ccc(Nc2c3ccccc3nc3cc([N+](=O)[O-])ccc23)cc1
- growth (RPMI-8226 leukemia): 0.427% (active)
- growth (OVCAR-8 ovarian): 16.6%
- growth (OVCAR-5 ovarian): 67.7%
- growth (OVCAR-4 ovarian): 46.8%
- growth (SK-OV-3 ovarian): 53.3%
- growth (IGROV1 ovarian): 10.5%
- growth (OVCAR-3 ovarian): -1.65% (active)
- growth (HS 578T breast): 60.3%
- growth (NCI/ADR-RES ovarian): 87%
- growth (T-47D breast): -11% (active)

SMILES: N#Cc1ncc(Br)c(NC2CCCCCC2)n1
- growth (RPMI-8226 leukemia): 93.4%
- growth (OVCAR-8 ovarian): 89.8%
- growth (OVCAR-5 ovarian): 99.9%
- growth (OVCAR-4 ovarian): 91.3%
- growth (SK-OV-3 ovarian): 99.1%
- growth (IGROV1 ovarian): 104%
- growth (OVCAR-3 ovarian): 119%
- growth (HS 578T breast): 107%
- growth (NCI/ADR-RES ovarian): 106%
- growth (T-47D breast): 90.8%

SMILES: NC(=O)c1ccc(-c2cccc3c(=O)nc(N4CCOCC4)oc23)cc1
- growth (RPMI-8226 leukemia): 104%
- growth (OVCAR-8 ovarian): 101%
- growth (OVCAR-5 ovarian): 96.8%
- growth (OVCAR-4 ovarian): 90.5%
- growth (SK-OV-3 ovarian): 103%
- growth (IGROV1 ovarian): 103%
- growth (OVCAR-3 ovarian): 99.4%
- growth (HS 578T breast): 97.2%
- growth (NCI/ADR-RES ovarian): 97.3%
- growth (T-47D breast): 87.8%

SMILES: COc1cc2nc(Nc3cccc(NC(C)=O)c3)nc(N)c2cc1OC
- growth (RPMI-8226 leukemia): 55.7%
- growth (OVCAR-8 ovarian): 99%
- growth (OVCAR-5 ovarian): 117%
- growth (OVCAR-4 ovarian): 107%
- growth (SK-OV-3 ovarian): 118%
- growth (IGROV1 ovarian): 26.8%
- growth (OVCAR-3 ovarian): 111%
- growth (HS 578T breast): 95.7%
- growth (NCI/ADR-RES ovarian): 149%
- growth (T-47D breast): 90.1%

SMILES: CC(=O)N1N=C(c2ccc(Cl)cc2)CC1c1sc(Cl)nc1Cl (stereo not given)
- growth (RPMI-8226 leukemia): 87.5%
- growth (OVCAR-8 ovarian): 78%
- growth (OVCAR-5 ovarian): 96.9%
- growth (OVCAR-4 ovarian): 66.4%
- growth (SK-OV-3 ovarian): 83.2%
- growth (IGROV1 ovarian): 59.1%
- growth (OVCAR-3 ovarian): 75.6%
- growth (HS 578T breast): 98.2%
- growth (NCI/ADR-RES ovarian): 80.7%
- growth (T-47D breast): 75.1%

SMILES: CCOC(=O)N1C/C(=C/c2ccc(Cl)cc2)C(=O)/C(=C/c2ccc(Cl)cc2)C1
- growth (RPMI-8226 leukemia): -11.6% (active)
- growth (OVCAR-8 ovarian): 27.8%
- growth (OVCAR-5 ovarian): 120%
- growth (OVCAR-4 ovarian): 60.5%
- growth (SK-OV-3 ovarian): 83.7%
- growth (IGROV1 ovarian): 44%
- growth (OVCAR-3 ovarian): 27.4%
- growth (HS 578T breast): 63.9%
- growth (NCI/ADR-RES ovarian): 71%
- growth (T-47D breast): 69.8%

SMILES: N=C(N)c1ccc(-c2ccc(-c3ccco3)o2)cc1
- growth (RPMI-8226 leukemia): 25.3%
- growth (OVCAR-8 ovarian): 76.2%
- growth (OVCAR-5 ovarian): 79%
- growth (OVCAR-4 ovarian): 62.9%
- growth (SK-OV-3 ovarian): 94.9%
- growth (IGROV1 ovarian): 69.7%
- growth (OVCAR-3 ovarian): 88.2%
- growth (HS 578T breast): 83.4%
- growth (NCI/ADR-RES ovarian): 93.1%
- growth (T-47D breast): 58.7%

SMILES: COc1ccc(-c2cc(/C=C3\C(=O)Nc4ccc(Cl)cc43)[nH]n2)cc1OC
- growth (RPMI-8226 leukemia): 68.6%
- growth (OVCAR-8 ovarian): 81.4%
- growth (OVCAR-5 ovarian): 101%
- growth (OVCAR-4 ovarian): 19%
- growth (SK-OV-3 ovarian): 94.6%
- growth (IGROV1 ovarian): 66.8%
- growth (OVCAR-3 ovarian): 104%
- growth (HS 578T breast): 87.8%
- growth (NCI/ADR-RES ovarian): 91.5%
- growth (T-47D breast): 72.2%

SMILES: O=C(Nc1ccc(Cl)c(Cl)c1)Nc1c(Oc2ccc(Cl)c(Cl)c2)ccc(Cl)c1S(=O)(=O)O
- growth (RPMI-8226 leukemia): 14.9%
- growth (OVCAR-8 ovarian): 27.7%
- growth (OVCAR-5 ovarian): 53.7%
- growth (OVCAR-4 ovarian): 65.6%
- growth (SK-OV-3 ovarian): 22.4%
- growth (IGROV1 ovarian): 30.4%
- growth (OVCAR-3 ovarian): -9.85% (active)
- growth (HS 578T breast): -5.79% (active)
- growth (NCI/ADR-RES ovarian): 2.06% (active)
- growth (T-47D breast): 51.4%

SMILES: COc1ccc(-c2nc3sc(C4CC4)nn3c2/C=C2/C(=O)Nc3ccc(OC)cc32)cc1
- growth (RPMI-8226 leukemia): 58%
- growth (OVCAR-8 ovarian): 76.7%
- growth (OVCAR-5 ovarian): 89.5%
- growth (OVCAR-4 ovarian): 44.6%
- growth (SK-OV-3 ovarian): 50.9%
- growth (IGROV1 ovarian): 81.5%
- growth (OVCAR-3 ovarian): 79.7%
- growth (HS 578T breast): 25.3%
- growth (NCI/ADR-RES ovarian): 77.2%
- growth (T-47D breast): 68.7%

SMILES: N=C(N)c1ccc(-c2ccc(-c3cccs3)o2)cc1
- growth (RPMI-8226 leukemia): -25.4% (active)
- growth (OVCAR-8 ovarian): 60%
- growth (OVCAR-5 ovarian): 70.3%
- growth (OVCAR-4 ovarian): 41.6%
- growth (SK-OV-3 ovarian): 79.4%
- growth (IGROV1 ovarian): 67.5%
- growth (OVCAR-3 ovarian): 71.7%
- growth (HS 578T breast): 70.3%
- growth (NCI/ADR-RES ovarian): 71.5%
- growth (T-47D breast): 43.8%

SMILES: CCN(CC)CCOc1nc2cc(OC)c(OC)cc2c2c1-c1ccc(OC)cc1C2=O
- growth (RPMI-8226 leukemia): 49.2%
- growth (OVCAR-8 ovarian): 52.9%
- growth (OVCAR-5 ovarian): 111%
- growth (OVCAR-4 ovarian): 61.5%
- growth (SK-OV-3 ovarian): 77.3%
- growth (IGROV1 ovarian): 60.4%
- growth (OVCAR-3 ovarian): 80%
- growth (HS 578T breast): 89.6%
- growth (NCI/ADR-RES ovarian): 64.4%
- growth (T-47D breast): 107%

SMILES: CSc1nc(=O)n(Cc2ccc(Cl)cc2)c(=O)[nH]1
- growth (RPMI-8226 leukemia): 103%
- growth (OVCAR-8 ovarian): 98.8%
- growth (OVCAR-5 ovarian): 102%
- growth (OVCAR-4 ovarian): 110%
- growth (SK-OV-3 ovarian): 99.7%
- growth (IGROV1 ovarian): 132%
- growth (OVCAR-3 ovarian): 114%
- growth (HS 578T breast): 105%
- growth (NCI/ADR-RES ovarian): 105%
- growth (T-47D breast): 90.1%

SMILES: O=C1/C(=C\c2ccccc2)CN(C(=O)c2ccccc2)C/C1=C\c1ccccc1
- growth (RPMI-8226 leukemia): -27% (active)
- growth (OVCAR-8 ovarian): 14.3%
- growth (OVCAR-5 ovarian): 70.5%
- growth (OVCAR-4 ovarian): 36.5%
- growth (SK-OV-3 ovarian): 50.1%
- growth (IGROV1 ovarian): 26.6%
- growth (OVCAR-3 ovarian): -12.2% (active)
- growth (HS 578T breast): -14.8% (active)
- growth (NCI/ADR-RES ovarian): 21.9%
- growth (T-47D breast): 48.7%
